The source of these data is PubChem BioAssay (EPA / NIEHS).

Molecules are shown by their SMILES. Records with an inconclusive call do not appear. Calls of active or inactive are those of the source. How the source made its calls, unless noted: active means hit-call score of the fitted dose curve at least 0.9, where 1 is the maximum; inconclusive means response in the unintended direction; inactive means score below 0.9.

Experiment [1] can be described thus: ATG_TAL_CIS: Attagene CIS-FACTORIAL HepG2 Assay for human TAL Basal Promoter (AID 2282966; active means hit-call score of the fitted dose curve at least 0.9, where 1 is the maximum; inactive means score below 0.9;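 further: background control endpoint measuring basal TAL promoter reporter mRNA not a specific factor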). The conditions noted are these: HepG2 Attagene cis-factorial TAL promoter reporter; actives raise or lower the signal. In outline: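 Background-control endpoint: basal TAL promoter reporter transcripts in transiently transfected HepG2, measured 24 h after dosing. Read-out by RT-PCR with fluorescent primer extension and capillary electrophoresis; gain or loss of signal fitted relative to DMSO.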

In experiment [2] the target is X-box-binding protein 1 (Homo sapiens) (UniProt P17861). Briefly: ATG_Xbp1_CIS: Attagene CIS-FACTORIAL HepG2 Assay for human X-box Binding Protein 1 (XBP1) (AID 2282972; active means hit-call score of the fitted dose curve at least 0.9, where 1 is the maximum; inactive means score below 0.9). The conditions noted are these: HepG2 XBP1 cis-element reporter, Attagene multiplex; actives raise or lower the signal. In outline: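 Human hepatoma HepG2, cis-element reporter system, 24 h treatment; mRNA quantified by RT-PCR/CE fluorescence; fit relative to DMSO.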
X-box-binding protein 1 (Homo sapiens), sequence (P17861 whole entry, looked up): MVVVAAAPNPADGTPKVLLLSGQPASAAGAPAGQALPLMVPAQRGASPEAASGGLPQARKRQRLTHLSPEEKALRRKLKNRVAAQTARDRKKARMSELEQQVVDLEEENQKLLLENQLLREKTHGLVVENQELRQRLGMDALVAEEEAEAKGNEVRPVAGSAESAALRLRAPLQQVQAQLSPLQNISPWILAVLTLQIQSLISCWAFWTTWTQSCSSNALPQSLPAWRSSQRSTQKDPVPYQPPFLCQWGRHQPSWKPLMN

The target of experiment [3] is Bile acid receptor (Homo sapiens) (UniProt Q96RI1). Briefly: ATG_FXR_TRANS: Attagene TRANS-FACTORIAL HepG2 Assay for Farnesoid X Receptor (FXR) (AID 2282979).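 Further: hits raise reporter mRNA above DMSO so AC50 marks FXR activation.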 To be noted: HepG2 Attagene TRANS FXR-GAL4 reporter transcription. A digest of the protocol: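 Reporter transcripts from transfected HepG2 cells were measured 24 h after dosing, using RT-PCR with capillary electrophoresis of 6-FAM-labelled fragments. The read-out reflects activity of exogenous FXR-Gal4 chimera on GAL4-UAS units, with induction relative to DMSO.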

A short description of experiment [4]: ATG_M_06_TRANS: Attagene TRANS-FACTORIAL HepG2 Assay for M06 Transcription Factor (Internal Marker) (AID 2282983). To be noted: HepG2 Attagene TRANS M06 internal marker reporter. In outline:
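Background-control reporter readout: after 24 h chemical exposure of transiently transfected HepG2 (GAL4-UAS reporter units), mRNA quantified by RT-PCR with fluorescent labeling and capillary electrophoresis. Gain-of-signal fitting against DMSO baseline.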

The nature of experiment [5]: ATG_M_32_TRANS: Attagene TRANS-FACTORIAL HepG2 Assay for M32 Transcription Factor (Internal Marker) (AID 2282984). To be noted: HepG2 Attagene TRANS M32 internal marker reporter. In outline: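 Internal-marker readout from a multiplexed transcription reporter panel. HepG2 cells were transfected with GAL4-UAS reporter units, treated 24 hours, and reporter transcript levels determined by fluorescence after RT-PCR and capillary separation.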

The target in experiment [6] is Nuclear receptor subfamily 4 group A member 2 (Homo sapiens) (UniProt P43354). Briefly: ATG_NURR1_TRANS: Attagene TRANS-FACTORIAL HepG2 Assay for human Nuclear Receptor Related Protein 1 (NURR1) (AID 2282985). To be noted: HepG2 Attagene TRANS reporter, mRNA readout. A digest of the protocol:
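Endpoint: reporter mRNA increase relative to DMSO. HepG2 cells transfected with reporter units, treated 24 h; RNA processed by RT-PCR, labelling, HpaI digestion and capillary electrophoresis.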

In experiment [7] the target is Transcriptional activator Myb (Homo sapiens) (UniProt P10242). Briefly: ATG_Myb_CIS: Attagene CIS-FACTORIAL HepG2 Assay for human Myeloblastosis (Myb) Proto-Oncogene Transcription Factor (AID 2282986; active means hit-call score of the fitted dose curve at least 0.9, where 1 is the maximum; inactive means score below 0.9). The conditions noted are these: HepG2 Attagene CIS-FACTORIAL Myb reporter transcription; actives raise or lower the signal. In outline: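 Reporter transcript levels, quantified by fluorescent RT-PCR and capillary electrophoresis, serve as the read-out. Transfected HepG2 cells carrying cis-promoter reporter units are dosed for 24 hours, and curves are fitted bidirectionally against DMSO controls.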
Transcriptional activator Myb (Homo sapiens), sequence (P10242 whole entry, looked up): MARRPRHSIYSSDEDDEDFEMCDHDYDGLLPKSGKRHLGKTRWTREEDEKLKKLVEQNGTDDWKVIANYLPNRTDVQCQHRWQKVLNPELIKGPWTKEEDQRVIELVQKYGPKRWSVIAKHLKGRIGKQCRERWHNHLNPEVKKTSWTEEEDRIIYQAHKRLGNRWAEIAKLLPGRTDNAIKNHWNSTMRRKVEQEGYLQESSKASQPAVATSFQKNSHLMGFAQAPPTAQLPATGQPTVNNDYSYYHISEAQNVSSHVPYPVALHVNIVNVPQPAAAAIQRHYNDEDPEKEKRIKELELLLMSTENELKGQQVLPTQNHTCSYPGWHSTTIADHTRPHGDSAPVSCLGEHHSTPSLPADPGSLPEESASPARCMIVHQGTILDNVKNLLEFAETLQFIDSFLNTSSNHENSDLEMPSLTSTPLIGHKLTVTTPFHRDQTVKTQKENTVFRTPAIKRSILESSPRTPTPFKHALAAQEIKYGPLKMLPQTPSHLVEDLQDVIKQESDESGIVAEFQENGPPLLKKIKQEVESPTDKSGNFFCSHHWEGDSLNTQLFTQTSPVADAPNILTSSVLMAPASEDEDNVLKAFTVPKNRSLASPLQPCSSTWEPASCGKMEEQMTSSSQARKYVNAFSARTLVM

The target of experiment [8] is Nuclear respiratory factor 1 (Homo sapiens) (UniProt Q16656). Briefly: ATG_NRF1_CIS: Attagene CIS-FACTORIAL HepG2 Assay for human Nuclear Respiratory Factor 1 (NRF1) Orphan Gene (AID 2282987; active means hit-call score of the fitted dose curve at least 0.9, where 1 is the maximum; inactive means score below 0.9). To be noted: HepG2 NRF1 cis-element reporter, Attagene multiplex; actives raise or lower the signal. In outline:
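Multiplexed cis-reporter assay, HepG2 cells, 24 h treatment. Total RNA → oligo(dT) RT → PCR with reporter-specific primers → 6-FAM primer extension → HpaI cut → CE. Bidirectional fit vs DMSO.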

Experiment [9] can be described thus: ATG_TGFb_CIS: Attagene CIS-FACTORIAL HepG2 Assay for human Transforming Growth Factor (TGF) (AID 2282967; active means hit-call score of the fitted dose curve at least 0.9, where 1 is the maximum; inactive means score below 0.9). To be noted: HepG2 Attagene CIS TGFb reporter, mRNA transcription; actives raise or lower the signal. In outline: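 Multiplexed cis-reporter HepG2 system, 24 h treatment; mRNA induction read by fluorescence after RT-PCR and CE; DMSO negative control, bidirectional curve fitting.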

Experiment [10] is described as follows: ATG_VDRE_CIS: Attagene CIS-FACTORIAL HepG2 Assay for human Vitamin D Receptor Element (VDRE) (AID 2282968; active means hit-call score of the fitted dose curve at least 0.9, where 1 is the maximum; inactive means score below 0.9). The conditions noted are these: HepG2 VDRE cis-reporter transcription, actives raise or lower the signal. In outline:
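Compounds were applied for 24 h to HepG2 cells transfected with promoter-regulated reporter units. Total RNA was reverse-transcribed, and reporter amplicons were fluorescently labelled and sized by capillary electrophoresis.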

The target of experiment [11] is Nuclear receptor subfamily 1 group I member 3 (Homo sapiens) (UniProt Q14994). Briefly: ATG_CAR_TRANS: Attagene TRANS-FACTORIAL HepG2 Assay for human Constitutive Androstane Receptor (CAR) (AID 2282969).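 Further: activators raise reporter mRNA above DMSO so AC50 marks induction.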 The conditions noted are these: HepG2 Attagene TRANS-FACTORIAL CAR reporter. In outline:
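Transiently transfected HepG2, multiplex TRANS reporters (CAR-Gal4 chimera driving GAL4-UAS reporter). 24 h dosing. Readout: reporter transcript by RT-PCR + capillary electrophoresis, fluorescence intensity; positive direction vs DMSO.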

Experiment [12] deals with Steroid hormone receptor ERR1 (Homo sapiens) (UniProt P11474). Briefly: ATG_ERRa_TRANS: Attagene TRANS-FACTORIAL HepG2 Assay for human Estrogen-Related Receptor alpha (ERRa) (AID 2282971). The conditions noted are these: HepG2 Attagene TRANS reporter, ERRa transactivation. A digest of the protocol:
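Reporter transcripts from ERRa-Gal4 chimera activity measured in transiently transfected human HepG2 cells 24 hours after dosing, using RT-PCR with 6-FAM primer extension, HpaI digestion and capillary electrophoresis; DMSO is baseline.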

Experiment [13] can be described thus: ATG_M_19_TRANS: Attagene TRANS-FACTORIAL HepG2 Assay for M19 Transcription Factor (Internal Marker) (AID 2282974). To be noted: HepG2 Attagene TRANS-FACTORIAL M19 internal marker reporter. In outline: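 Fluorescence of 6-FAM-labelled reporter cDNA fragments, separated by capillary electrophoresis, served as the readout. These derived from HepG2 cells carrying transfected GAL4-UAS reporter units after 24 h dosing, with DMSO as negative control.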

In experiment [14] the target is Estrogen-related receptor gamma (Homo sapiens) (UniProt P62508). Briefly: ATG_ERRg_TRANS: Attagene TRANS-FACTORIAL HepG2 Assay for human Estrogen-Related Receptor gamma (ERRg) (AID 2282977).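 Further: hits increase reporter signal over DMSO so potencies reflect activators.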 The conditions noted are these: HepG2 Attagene TRANS reporter, ERRg transactivation. A digest of the protocol:
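Exogenous NR-Gal4 chimera activity measured as reporter transcript induction after 24 h in transiently transfected HepG2 cells. RNA reverse-transcribed, PCR-amplified, 6-FAM-labelled and resolved by capillary electrophoresis; increase over DMSO baseline.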

Experiment [15] has as its target Oxysterols receptor LXR-alpha (Homo sapiens) (UniProt Q13133). Briefly: ATG_LXRa_TRANS: Attagene TRANS-FACTORIAL HepG2 Assay for human Liver X Receptor alpha (LXRa) (AID 2282980). To be noted: HepG2 Attagene TRANS reporter, LXRa transactivation. A digest of the protocol: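 Chemical-induced reporter mRNA measured by RT-PCR with fluorescent labelling and capillary electrophoresis after 24 h dosing of transiently transfected HepG2 cells expressing exogenous NR-Gal4 chimeras; increases scored against DMSO baseline.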

For experiment [16], the target named is Hepatocyte nuclear factor 4-alpha (Homo sapiens) (UniProt P41235). Briefly: ATG_HNF4a_TRANS: Attagene TRANS-FACTORIAL HepG2 Assay for human Hepatocyte Nuclear Factor 4 alpha (HNF4a) (AID 2282982). To be noted: HepG2 HNF4a transactivation reporter, mRNA readout. In outline: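 Endpoint reflects transcriptional activation of a GAL4-UAS reporter by an HNF4a-GAL4 chimera in transfected HepG2 cells, 24 h post-dosing. Fluorescence from RT-PCR products separated by capillary electrophoresis; DMSO baseline.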
Hepatocyte nuclear factor 4-alpha (Homo sapiens), sequence (P41235 whole entry, looked up, the tested form may be a part): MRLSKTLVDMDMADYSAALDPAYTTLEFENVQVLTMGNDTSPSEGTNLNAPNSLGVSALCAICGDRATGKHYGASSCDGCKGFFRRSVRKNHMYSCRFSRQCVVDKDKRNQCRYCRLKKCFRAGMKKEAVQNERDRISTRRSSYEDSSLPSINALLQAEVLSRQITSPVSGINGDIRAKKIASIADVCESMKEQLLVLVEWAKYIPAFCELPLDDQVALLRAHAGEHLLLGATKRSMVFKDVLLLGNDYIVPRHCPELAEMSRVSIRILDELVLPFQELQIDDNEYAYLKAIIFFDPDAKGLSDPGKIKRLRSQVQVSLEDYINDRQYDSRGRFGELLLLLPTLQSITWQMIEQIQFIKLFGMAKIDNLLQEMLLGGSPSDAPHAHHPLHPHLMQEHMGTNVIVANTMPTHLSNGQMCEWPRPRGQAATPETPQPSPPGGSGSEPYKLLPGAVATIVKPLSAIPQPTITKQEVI

The target in experiment [17] is Estrogen receptor (Homo sapiens) (UniProt P03372). Briefly: ATG_ERa_TRANS: Attagene TRANS-FACTORIAL HepG2 Assay for human Estrogen Receptor alpha (ERa) (AID 2282970). To be noted: HepG2 Attagene TRANS ERa GAL4 reporter, mRNA. In outline:
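Reporter transcripts were measured 24 h after dosing by RT-PCR with fluorescent primer extension and capillary electrophoresis. The system is transiently transfected HepG2 expressing exogenous NR-Gal4 chimeras driving GAL4-UAS reporters; DMSO is the baseline.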

The nature of experiment [18]: ATG_GAL4_TRANS: Attagene TRANS-FACTORIAL HepG2 Assay for GAL4 (Internal Marker) (AID 2282976). To be noted: HepG2 Attagene TRANS GAL4 internal marker reporter. A digest of the protocol:
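In transfected human HepG2 liver cells dosed 24 h, GAL4 reporter mRNA serves as a baseline marker. Detection by RT-PCR with fluorescent capillary electrophoresis, activity fitted upward relative to DMSO.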

The target of experiment [19] is Oxysterols receptor LXR-beta (Homo sapiens) (UniProt P55055). Briefly: ATG_LXRb_TRANS: Attagene TRANS-FACTORIAL HepG2 Assay for human Liver X Receptor beta (LXRb) (AID 2282981). To be noted: HepG2 Attagene TRANS GAL4-LXRb reporter, mRNA. In outline: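 Multiplexed reporter assay, HepG2, 24 h dosing. Fluorescence of labelled RT-PCR products after capillary electrophoresis gives transcript level; positive fitting direction relative to DMSO.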
Oxysterols receptor LXR-beta (Homo sapiens), sequence (P55055 whole entry, looked up, the tested form may be a part): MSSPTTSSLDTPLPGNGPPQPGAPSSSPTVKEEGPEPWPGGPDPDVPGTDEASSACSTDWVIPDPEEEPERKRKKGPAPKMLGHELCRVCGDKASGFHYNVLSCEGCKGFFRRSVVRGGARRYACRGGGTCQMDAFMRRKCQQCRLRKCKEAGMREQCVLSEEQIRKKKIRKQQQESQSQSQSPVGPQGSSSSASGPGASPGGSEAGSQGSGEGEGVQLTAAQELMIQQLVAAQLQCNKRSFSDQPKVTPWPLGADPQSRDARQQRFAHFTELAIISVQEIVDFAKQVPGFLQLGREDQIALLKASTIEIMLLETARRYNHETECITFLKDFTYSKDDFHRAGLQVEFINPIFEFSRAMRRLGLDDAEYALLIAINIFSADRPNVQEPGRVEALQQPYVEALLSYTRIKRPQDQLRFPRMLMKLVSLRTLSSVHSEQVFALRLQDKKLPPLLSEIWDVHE

For experiment [20], the target named is Glucocorticoid receptor (Homo sapiens) (UniProt P04150). Briefly: ATG_GR_TRANS: Attagene TRANS-FACTORIAL HepG2 Assay for human Glucocorticoid Receptor (GR) (AID 2282978).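 Further: activators score as hits since higher reporter transcript over DMSO is fitted.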 To be noted: HepG2 Attagene TRANS GR reporter, mRNA transcription. In outline:
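Fluorescent capillary-electrophoresis quantitation of reporter mRNA is the readout, taken 24 h after dosing human HepG2 cells carrying transiently transfected GAL4-UAS reporter units activated by chimeric NR-GAL4 fusions; activity scored as induction over DMSO.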

Estrogen-related receptor gamma (Homo sapiens), sequence (P62508 whole entry, looked up, the tested form may be a part): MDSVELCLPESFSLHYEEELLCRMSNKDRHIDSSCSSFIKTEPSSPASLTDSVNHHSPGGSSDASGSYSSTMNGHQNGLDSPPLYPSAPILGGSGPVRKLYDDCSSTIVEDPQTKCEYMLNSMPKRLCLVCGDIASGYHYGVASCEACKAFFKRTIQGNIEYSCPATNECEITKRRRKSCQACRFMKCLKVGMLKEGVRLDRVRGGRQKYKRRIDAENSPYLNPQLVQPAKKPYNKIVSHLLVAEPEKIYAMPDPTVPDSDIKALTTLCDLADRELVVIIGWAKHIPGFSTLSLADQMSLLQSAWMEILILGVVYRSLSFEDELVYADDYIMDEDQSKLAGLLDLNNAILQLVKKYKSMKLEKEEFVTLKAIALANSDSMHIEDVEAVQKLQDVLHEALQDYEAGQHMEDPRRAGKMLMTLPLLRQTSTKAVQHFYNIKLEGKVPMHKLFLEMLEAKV
Steroid hormone receptor ERR1 (Homo sapiens), sequence (P11474 whole entry, looked up, the tested form may be a part): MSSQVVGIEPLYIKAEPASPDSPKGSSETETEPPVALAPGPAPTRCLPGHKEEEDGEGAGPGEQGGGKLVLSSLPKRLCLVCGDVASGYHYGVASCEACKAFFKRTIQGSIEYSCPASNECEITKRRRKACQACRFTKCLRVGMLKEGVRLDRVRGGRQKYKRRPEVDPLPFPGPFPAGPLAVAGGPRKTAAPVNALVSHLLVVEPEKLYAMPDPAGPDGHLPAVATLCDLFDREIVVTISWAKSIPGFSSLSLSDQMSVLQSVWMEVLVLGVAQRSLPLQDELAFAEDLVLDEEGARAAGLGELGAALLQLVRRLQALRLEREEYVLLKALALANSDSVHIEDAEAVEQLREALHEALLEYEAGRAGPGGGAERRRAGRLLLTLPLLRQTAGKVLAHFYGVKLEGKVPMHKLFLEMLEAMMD
Nuclear receptor subfamily 4 group A member 2 (Homo sapiens), sequence (P43354 whole entry, looked up): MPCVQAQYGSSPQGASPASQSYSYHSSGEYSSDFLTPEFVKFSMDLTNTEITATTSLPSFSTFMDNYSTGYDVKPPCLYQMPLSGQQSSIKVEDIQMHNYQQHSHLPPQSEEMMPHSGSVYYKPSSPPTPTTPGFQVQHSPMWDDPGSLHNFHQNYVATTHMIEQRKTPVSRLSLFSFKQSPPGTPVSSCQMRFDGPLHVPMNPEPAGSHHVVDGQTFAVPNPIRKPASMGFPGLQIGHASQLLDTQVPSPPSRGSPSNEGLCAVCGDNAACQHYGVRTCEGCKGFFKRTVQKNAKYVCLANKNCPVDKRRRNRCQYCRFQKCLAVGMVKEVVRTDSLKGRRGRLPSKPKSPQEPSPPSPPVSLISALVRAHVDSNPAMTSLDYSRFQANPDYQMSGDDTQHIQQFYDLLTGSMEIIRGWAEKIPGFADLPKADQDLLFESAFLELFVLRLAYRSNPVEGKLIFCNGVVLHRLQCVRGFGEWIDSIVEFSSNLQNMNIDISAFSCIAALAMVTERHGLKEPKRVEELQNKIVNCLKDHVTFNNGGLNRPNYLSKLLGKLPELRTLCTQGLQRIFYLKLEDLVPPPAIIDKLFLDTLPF
Nuclear respiratory factor 1 (Homo sapiens), sequence (Q16656 whole entry, looked up): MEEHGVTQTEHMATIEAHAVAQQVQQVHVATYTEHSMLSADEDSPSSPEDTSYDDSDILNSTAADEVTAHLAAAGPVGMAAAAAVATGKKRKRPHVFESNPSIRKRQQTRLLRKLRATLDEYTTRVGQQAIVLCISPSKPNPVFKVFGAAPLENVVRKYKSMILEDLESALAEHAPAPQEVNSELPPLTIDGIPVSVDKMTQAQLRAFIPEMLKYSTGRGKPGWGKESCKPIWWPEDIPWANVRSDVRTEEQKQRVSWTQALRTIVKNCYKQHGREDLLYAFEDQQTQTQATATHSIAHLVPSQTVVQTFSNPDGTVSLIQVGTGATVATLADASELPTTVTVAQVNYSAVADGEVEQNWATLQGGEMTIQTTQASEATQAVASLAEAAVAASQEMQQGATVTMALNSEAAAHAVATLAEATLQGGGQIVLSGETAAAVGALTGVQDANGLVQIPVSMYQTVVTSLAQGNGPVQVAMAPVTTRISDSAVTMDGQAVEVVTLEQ
Oxysterols receptor LXR-alpha (Homo sapiens), sequence (Q13133 whole entry, looked up, the tested form may be a part): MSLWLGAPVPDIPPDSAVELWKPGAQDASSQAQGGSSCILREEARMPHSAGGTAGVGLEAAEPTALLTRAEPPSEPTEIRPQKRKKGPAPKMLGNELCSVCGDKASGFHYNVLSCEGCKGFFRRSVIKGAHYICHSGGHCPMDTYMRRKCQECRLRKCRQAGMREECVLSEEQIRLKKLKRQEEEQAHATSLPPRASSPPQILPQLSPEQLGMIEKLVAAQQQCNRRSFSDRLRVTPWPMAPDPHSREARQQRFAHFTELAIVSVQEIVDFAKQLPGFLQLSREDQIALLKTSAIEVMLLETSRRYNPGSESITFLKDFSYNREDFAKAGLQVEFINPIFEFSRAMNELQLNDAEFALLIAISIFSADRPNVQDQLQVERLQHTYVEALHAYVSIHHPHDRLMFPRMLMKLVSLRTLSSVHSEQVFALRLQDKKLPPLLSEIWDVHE
Nuclear receptor subfamily 1 group I member 3 (Homo sapiens), sequence (Q14994 whole entry, looked up, the tested form may be a part): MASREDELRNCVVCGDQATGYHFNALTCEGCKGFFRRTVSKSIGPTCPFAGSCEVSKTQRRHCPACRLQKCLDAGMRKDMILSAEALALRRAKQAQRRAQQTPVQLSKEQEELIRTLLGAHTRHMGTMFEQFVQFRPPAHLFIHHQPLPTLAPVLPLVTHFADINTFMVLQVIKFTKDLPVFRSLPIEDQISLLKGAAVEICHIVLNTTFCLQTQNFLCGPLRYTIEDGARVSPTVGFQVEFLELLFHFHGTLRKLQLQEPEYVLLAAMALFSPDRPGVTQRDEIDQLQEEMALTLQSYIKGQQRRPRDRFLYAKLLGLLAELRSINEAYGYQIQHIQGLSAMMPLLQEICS

Turning to `CCOC(=O)C(C#N)=C(c1ccccc1)c1ccccc1`, the compound was classed as inactive in [1], in experiment [2], in [3], in experiment [4], in experiment [5] and in experiment [7]. In addition, the AC50 (usually the midpoint of the concentration-response curve, whichever way the signal moves) in [6] was 100 µM (active); in experiment [8], 55.2 µM (active).
Regarding `CCC(C)c1cc([N+](=O)[O-])cc([N+](=O)[O-])c1OC(=O)OC(C)C` (stereo not given), the AC50 in experiment [9] is 100 µM (active); in [10] it was 0.705 µM (active); in experiment [6] it was 27.1 µM (active); in experiment [7], 156 µM (active); in [8], 143 µM (active). The compound was called inactive in experiment [11], in [12], in experiment [13], in experiment [14], in [15] and in experiment [16]. Also, the compound was classed as inactive in [5].
Consider `CCOc1ccc(NC(=O)CC(C)O)cc1` (stereo not given), for which the compound was classed as inactive in experiment [1], in experiment [13], in [16], in experiment [6], in [7] and in experiment [8].
`Nc1c(Cl)cc(Cl)cc1[N+](=O)[O-]`: the call in experiment [1], in experiment [10], in experiment [17], in [2], in [18] and in [15] was inactive. Besides, the call in experiment [19], in experiment [16], in [4], in experiment [5], in experiment [7] and in experiment [8] was inactive.
In the case of `CC(=O)OCCCc1ccccc1`, the outcome in [1], in experiment [12], in experiment [2], in [18], in [14] and in [15] was inactive. For the same compound, the compound was classed as inactive in [19], in [5], in [7] and in experiment [8].
For `C#CC(C)N(C)C(=O)Nc1ccc(Cl)cc1` (stereo not given), the call in experiment [1], in experiment [10], in experiment [11], in experiment [12], in [2] and in experiment [16] was inactive. Besides, the call in [4], in [6], in [7] and in [8] was inactive.
As to `Cc1c(Cl)cccc1[N+](=O)[O-]`, the compound was called inactive in [1], in [10], in [2], in [13], in [16] and in [7]. For the same compound, the compound was classed as inactive in experiment [8].
For the compound `COc1ccc(N)c([N+](=O)[O-])c1`, the compound was called inactive in [1], in [10], in experiment [2], in experiment [13], in [18] and in experiment [20]. Further, the compound was classed as inactive in experiment [4], in [6] and in experiment [8].
Consider `CS(=O)(=O)c1ccc(Cl)cc1`, for which the result in experiment [1], in [10], in [12], in [18], in experiment [14] and in experiment [20] was inactive. For the same compound, the compound was called inactive in [19], in [4], in [5], in [7] and in [8].
